Entries with a potency or affinity are not part of this list. The source made the active and inactive calls. How the calls were made is not given here.
Target: Peroxisome proliferator-activated receptor gamma (Homo sapiens) (UniProt P37231)
Assay: PPARg transcriptional activation, reporter cells – cell-based, luminescence, assay provider, dose response (AID 504447)
Conditions: luciferase luminescence, partial agonism; series mostly up to 5 µM

Sequence of Peroxisome proliferator-activated receptor gamma (Homo sapiens) (P37231 whole entry, looked up): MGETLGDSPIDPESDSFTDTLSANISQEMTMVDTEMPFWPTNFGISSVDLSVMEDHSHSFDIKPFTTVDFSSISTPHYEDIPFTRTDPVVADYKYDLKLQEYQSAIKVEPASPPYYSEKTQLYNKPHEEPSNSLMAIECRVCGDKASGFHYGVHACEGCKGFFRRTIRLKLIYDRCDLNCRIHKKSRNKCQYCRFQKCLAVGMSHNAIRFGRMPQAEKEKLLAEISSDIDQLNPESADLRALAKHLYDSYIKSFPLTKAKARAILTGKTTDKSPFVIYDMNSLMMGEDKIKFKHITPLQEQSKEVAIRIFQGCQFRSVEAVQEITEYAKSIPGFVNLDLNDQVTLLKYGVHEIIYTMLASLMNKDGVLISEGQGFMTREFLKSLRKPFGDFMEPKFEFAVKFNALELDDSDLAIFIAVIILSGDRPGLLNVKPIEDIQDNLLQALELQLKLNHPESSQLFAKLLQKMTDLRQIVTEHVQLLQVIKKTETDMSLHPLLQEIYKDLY

SMILES: O=C(O)CCN1C(=O)/C(=C/c2ccccc2Cl)SC1=S
- outcome: inactive

SMILES: O=C(O)CCN1C(=O)/C(=C/c2ccc(C(F)(F)F)cc2C(F)(F)F)SC1=S
- outcome: inactive

SMILES: COc1cc(/C=C(\NC(=O)c2ccccc2)C(=O)NC(C(=O)O)c2ccccc2)cc(OC)c1OC (stereo unspecified)
- outcome: inactive

SMILES: Cc1ccccc1NC(=O)CC1C(=O)Nc2ccccc2N1CC(=O)N(C)C1CCS(=O)(=O)C1 (stereo unspecified)
- outcome: inactive

SMILES: Cc1ccc2[nH]c(=O)c(CN(Cc3cccs3)Cc3nnnn3CC3CCCO3)cc2c1 (stereo unspecified)
- outcome: inactive

SMILES: CCC(=O)c1ccc(OCC(=O)OC(C)C(=O)Nc2c(C)n(C)n(-c3ccccc3)c2=O)cc1 (stereo unspecified)
- outcome: inactive

SMILES: COc1ccc(O)c(C(=O)c2cc(C#N)c(=O)n(-c3ccc(Cl)cc3)c2)c1
- outcome: inactive

SMILES: Cc1cc(C)c2nc(N3C(=O)C(O)=C(C(=O)c4ccco4)C3c3ccc(O)cc3)sc2c1 (stereo unspecified)
- outcome: inactive

SMILES: O=C(CNC(=O)c1nc[nH]c1C(=O)N1CCc2ccccc2C1)OCc1ccccc1
- outcome: inactive

SMILES: Cc1ccc(-c2nnc(Nc3ccc(O)cc3)c3ccccc23)cc1S(=O)(=O)NCCO
- outcome: inactive

SMILES: S=C(NCCc1ccccc1)N1CCn2cccc2C1c1ccncc1 (stereo unspecified)
- outcome: inactive

SMILES: COc1ccc(-c2cc(C(=O)NC(C)c3ccccn3)c3ccccc3n2)cc1OC (stereo unspecified)
- outcome: inactive

SMILES: O=C(O)CCN1C(=O)/C(=C/c2ccccc2)SC1=S
- outcome: inactive

SMILES: O=C(CSc1nnc(Cc2cc(=O)[nH]c(=O)[nH]2)n1-c1ccc(Cl)cc1)N1CCc2ccccc21
- outcome: inactive

SMILES: COc1ccccc1NC(=O)C(=O)c1cn(CC(=O)N2CCOCC2)c2ccccc12
- outcome: inactive

SMILES: O=c1c2cn(Cc3ccc(F)cc3)c3ccccc3c-2nn1Cc1ccc(F)cc1
- outcome: inactive
